Screening data deposited in PubChem BioAssay by National Center for Advancing Translational Sciences (NCATS).
12-hLO inh: inhibitors of human 12-lipoxygenase (ALOX12) | AID 1452 | hit rate 0.12% among 150,000 | purified 12-hLO, xylenol orange hydroperoxide absorbance | Potency, µM (doses to about 57.1 µM), usual class: inhibitors; note: nearly all actives have a fitted effect of over 55% in size
Target sequence (P18054 whole entry, looked up): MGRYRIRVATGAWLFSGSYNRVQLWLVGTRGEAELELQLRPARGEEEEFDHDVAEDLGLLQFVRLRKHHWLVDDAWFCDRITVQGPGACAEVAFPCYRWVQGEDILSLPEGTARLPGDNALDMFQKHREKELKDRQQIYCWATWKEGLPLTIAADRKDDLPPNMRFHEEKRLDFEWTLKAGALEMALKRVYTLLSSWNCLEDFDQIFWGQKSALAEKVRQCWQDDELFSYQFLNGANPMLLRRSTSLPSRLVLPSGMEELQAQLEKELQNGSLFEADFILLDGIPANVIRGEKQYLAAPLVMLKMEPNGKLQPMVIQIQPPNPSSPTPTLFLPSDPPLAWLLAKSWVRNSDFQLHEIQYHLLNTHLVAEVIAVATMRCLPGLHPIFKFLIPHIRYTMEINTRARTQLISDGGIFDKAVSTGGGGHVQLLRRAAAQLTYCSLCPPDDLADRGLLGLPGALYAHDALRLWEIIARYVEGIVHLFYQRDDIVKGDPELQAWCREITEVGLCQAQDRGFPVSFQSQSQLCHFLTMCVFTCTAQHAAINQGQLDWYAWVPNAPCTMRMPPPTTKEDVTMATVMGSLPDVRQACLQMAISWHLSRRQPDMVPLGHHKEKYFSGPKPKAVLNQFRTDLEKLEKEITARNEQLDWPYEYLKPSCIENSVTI
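Hydroperoxide output read as Fe(III)-xylenol orange absorbance, 573-to-405 nm ratio, after 30 min reaction with 40 uM arachidonic acid. Enzyme: 150 nM purified human 12hLO, 15 min compound preincubation; 25 mM Hepes pH 7.0, room temperature.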
ALDH1A1 inh: blocks purified human ALDH1A1 activity | Purified ALDH1A1, NADH fluorescence, propionaldehyde substrate | Potency, µM (series often up to 75.3 µM), most hits filed as inhibitors | hit rate 7.3% among 220,000; active = well fitted inhibition curve with a large enough effect, not every such curve was filed as active; inconclusive = small, poorly fitted or top-dose-only effect, or another doubt; inactive = no such curve, though single readings can be large or run the other way
GLA inh pH 4.5: blocks human alpha-galactosidase A at pH 4.5; activity change, negative = inhibition, % at 105 µM; P06280; AID 1467; 230,000 tested, under 10 active; purified enzyme, 4-MU-alpha-Gal fluorescence, pH 4.5
GLA spleen mod: alpha-galactosidase A (human) modulation; Potency, µM (top dose mostly 80 µM), hits mostly inhibitors; human spleen homogenate, 4MU-alpha-Gal fluorescence, 40 min; hit rate 0.008% among 240,000; AID 2107
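Spleen homogenate 1 ug + cpd (titration) + 4-MU-alpha-D-galactopyranoside 1 mM; 37C 40 min; 50 mM citrate/phosphate pH 5.0, 0.01% Tween-20; stop pH 10; fluorescence 365/440; AC50 via Hill.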
HPGD block: blocks human HPGD enzyme activity. purified HPGD, NADH fluorescence kinetic, PGE2 substrate. P15428. hit rate 4.3% among 150,000. Potency, µM, hits mostly inhibitors; active = well fitted inhibition curve with a large enough effect, not every such curve was filed as active; inconclusive = small, poorly fitted or top-dose-only effect, or another doubt; inactive = no such curve, though single readings can be large or run the other way
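NADH formation kinetics: reaction with 30 uM PGE2 and 1 mM NAD+ (final), 20 nM enzyme, Tris-HCl pH 8 with Tween 20, after 15 min compound preincubation at room temperature. Fluorescence change, last versus first of five reads.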
PNC assembly inh: blocks assembly of the perinucleolar compartment; hit rate 3.1% among 140,000; PC3M PTB-GFP, PNC prevalence imaging, 16 h; hits give low values; activity change (PNC), negative = inhibition, % at 10 µM;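 active = readout at or below -70, meaning at least 70% loss of cells showing the perinucleolar compartment, a nuclear body marking cancer cells; inconclusive = readout between -30 and a set limit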
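PC3M cells stably expressing PTB-GFP, 750–1000 cells/well, treated 16 h at 37 °C with compound (23 nl of library stock), in duplicate. After paraformaldehyde fixation and Hoechst stain, imaged at 20x; PNC prevalence scored by image analysis.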
Numbers stand for hits; n = inactive; u = inconclusive; x = not tested or not shown; [ ] = dose if it differs, or a comment. Hits are enriched below; roughly 10% of the tested compounds scored in any of these assays. Unless noted, calls come from the whole dose curve; as a rule, active = well fitted curve in the direction sought with a large enough effect; inconclusive = small, poorly fitted or top-dose-only effect, or another doubt; inactive = no such curve, though single readings can be large; an effect the other way counts as inactive or inconclusive.

SMILES	12-hLO inh	ALDH1A1 inh	GLA inh pH 4.5	GLA spleen mod	HPGD block	PNC assembly inh
COc1ncc2nc(-c3cc(F)cc(F)c3)c(=O)n(-c3ccccc3)c2n1	x	n	x	n	x	x
O=C(NCc1ccco1)C(c1ccco1)N(Cc1cccs1)C(=O)Cn1nnc2ccccc21 (stereo not drawn)	n	14.1µM	n	n	n	n
CCCSc1nc2c(c(=O)n(C)c(=O)n2C)n1C	x	n	n	n	x	x
COc1ccc(NCc2c(O)ccc3ccccc23)cc1	u	1.6µM	x	x	n	x
Cc1[nH][nH]c(=O)c1C(c1ccc(-c2ccc(Cl)c(C(=O)O)c2)o1)c1c(C)[nH][nH]c1=O	x	10µM	n	n	x	x
CSCCOC(=O)C1=C(C)Nc2ccc(C)cc2S1	n	14µM	n	n	n	u
Nc1cc(=O)[nH]c(SCC(=O)Nc2ccc(S(=O)(=O)N3CCCCC3)cc2)n1	x	19µM	n	n	x	x
Cc1ccc2nc(SCC(=O)NNC(=O)c3ccccc3)[nH]c2c1	n	n	n	n	n	n
COc1ccc(C(=O)CSc2nnnn2Cc2ccccc2)cc1	n	13µM	n	n	n	n
CCNC(=O)C(C)Oc1ccc(Cl)cc1Cl (stereo not drawn)	x	n	n	n	x	x
COc1c2c(cc3c1C(NC(N)=O)[N+](C)(C)CC3)OCO2 (stereo not drawn)	x	n	n	n	n	x
CCOC(=O)/C(C#N)=C/C1=C(N2CCOCC2)CC(C)(C)OC1	x	x	n	n	x	x
CCN1C(=O)[C@H]2[C@H]3[C@H](O)[C@H](O)C/C(=N/OCc4ccccc4)[C@H]3CC[C@@H]2C1=O	x	n[13.5 µM]	x	n[17.5 µM]	x	x
N#CC(C#N)=Cc1cccn1-c1ccc(S(N)(=O)=O)cc1	x	u	n	n	x	x
CCNc1ncc2nc(-c3ccccc3)c(=O)n(C3CC3)c2n1	n	u	x	n	u	x
CCSC1=C(C#N)C2(CCCC2)C(C#N)=C(N)N1	n	u	n	n	u	-81
CC1(C)S[C@H]2[C@@H](NC(=O)C(N)c3ccccc3)C(=O)N2[C@H]1C(=O)O (stereo partly drawn)	n	n	n	n	n	x
CCCn1c(-c2ccc(F)cc2)nc2c(NCCN3CCOCC3)nc(C)nc21	n	n	n	n	n	x
Cn1c(SCc2cccc3ccccc23)nnc1-c1ccco1	n	u	n	n	u	n
Cc1nc(-c2ccc3c(c2)OCCCO3)cs1	x	25.1µM	n	n	x	x
C/C(CC(=O)NC12CC3CC(CC(C3)C1)C2)=N\NC(=O)Cc1cccs1	n	8.9µM	n	u	n	n
COC(=O)c1ccccc1NC(=O)CSc1nnc(Cc2ccc(Cl)cc2)o1	n	20µM	n	n	28µM	u
COc1ccc(CC(=O)Nc2nc3ccc(F)cc3s2)cc1S(=O)(=O)N1CCOCC1	n	20µM	n	n	n	u
COc1ccc(-c2cnc(N)n2CC2CCCO2)cc1 (stereo not drawn)	n	40µM	n	n	n	u
CCCn1c(N2CCC(Cc3ccccc3)CC2)nc2c1c(=O)[nH]c(=O)n2C	n	u	n	n	n	n
SMILES	12-hLO inh	ALDH1A1 inh	GLA inh pH 4.5	GLA spleen mod	HPGD block	PNC assembly inh
COc1cc(-c2oc3cc(O)cc(O)c3c(=O)c2OC[C@@H]2OC(O[C@@H]3O[C@@H](C)[C@H](O)[C@@H](O)[C@H]3O)[C@@H](O)[C@H](O)[C@@H]2O)ccc1O (stereo partly drawn)	x	x	x	n	x	x
Cn1c(Cn2c(=O)sc3ccccc32)nnc1SCc1ccccn1	n	2µM	n	n	x	n
CO[C@@H]1[C@@H]2OP(=O)(O)OC[C@H]2O[C@H]1n1c(Sc2ccc(Cl)cc2)nc2c(N)ncnc21	n[0.00818 µM]	n	n	n	n	x
N#CC(C(=O)OC1CCCCC1)c1nc2ccccc2nc1N1CCOCC1 (stereo not drawn)	n	n	n	n	n	n
Cc1ccc2c(c1)C1(C=CC(=O)C=C1)CC(=O)N2C	x	x	x	n	x	x
CN(C)CCC(=O)c1cccc(Br)c1	x	0.04µM	n	n	x	x
O=C(CCn1c(=S)oc2ccccc21)Nc1cccc(O)c1	x	u	n	n	x	x
NC(=O)c1c(NC(=O)C2CCCO2)sc2c1CCCC2 (stereo not drawn)	n	u	n	n	8.9µM	u
Cc1ccc(O)c(C(=O)c2cc(C#N)c(=O)n(-c3nccs3)c2)c1	x	8.91µM	n	n	x	x
COC(=O)c1ccc(COC(=O)c2ccc(SC)cc2OC)cc1	n	n	n	n	n	n
N=C1N(/N=C/c2ccccc2)C(=Nc2ccccc2)C(=S)N1c1ccccc1	n	u	n	n	n	-100
O=C(OCc1nc2ccccc2s1)c1ccc(Br)s1	n	n	n	n	16µM	u
CC(C)(C)c1ccc(-n2nc(C#N)c(Cl)cc2=O)cc1	x	13µM	n	n	x	x
S=C(Nc1ccccc1)Nc1nc2ccccc2n1CCOc1ccc(Br)cc1	u	9.5µM	n	n	n	u
Cn1nnc2cc(C(=O)N3CCCCCC3)ccc21	n	n	n	n	3.2µM	u
CCCCS(=O)(=O)N1CCc2nc(-c3ccc(OC)cc3C)c3c(c2C1)CO[C@@H](c1ccccc1)C3	n[11.4 µM]	0.45µM	n	n[17.5 µM]	n	x
CCN(CC)c1ccc(C(=O)OCC(=O)NCC2CCCO2)cc1 (stereo not drawn)	n	n	n	n	n	n
Nc1nc2ccccc2n1/N=C/c1ccc(-c2ccccc2)o1	n	n	n	n	n	n
O=C(O)/C=C\c1ccc(Cn2ccnc2)cc1	n	n	n	n	n	x
COc1cc(C2CC(=O)Oc3cc(C)c(Cl)cc32)cc(OC)c1OC (stereo not drawn)	n[0.00818 µM]	n	n	n	n	x
COc1ccc(NC(=O)Cc2ccc(Cl)c(Cl)c2)cn1	x	n	n	n	x	x
CCC(C)(C)c1ccc(OCCN2C(=O)NC(C)(C)C2=O)cc1	n	u	n	n	n	n
CCOC(=O)c1sc(NC(=O)CSc2nc(C)cc(C)n2)c(C#N)c1C	n	n	n	n	n	n
COc1cccc(-c2ccc3ncnc(N(C)C)c3c2)c1	x	n	x	50µM	x	x
CCCCNC(=O)c1ccccc1Cl	n	n	n	n	8.9µM	n
COC(=O)NC(c1ccco1)[C@]1(C(C)=O)CCCC1=O (stereo partly drawn)	x	n[13.5 µM]	x	n[17.5 µM]	x	x
Cc1ccc(Nc2nnc(SCC(=O)Nc3cccc(S(=O)(=O)NC4=NCCCCC4)c3)s2)cc1	n	n	n	n	n	n
COc1ccc(OC)c(S(=O)(=O)Nc2ccc(C)c(C)c2)c1	n	u	n	n	n	n
CSC1CCCCC1(O)CSc1nc2c(cc1C#N)CCCC2 (stereo not drawn)	n	7.9µM	n	n	7.9µM	u
CCC(=O)Nc1cccc(NC(=O)c2ccccc2Br)c1	n	n	n	n	n	n
